Assay outcomes deposited in PubChem by several laboratories.
An excerpt weighted towards active compounds, which were near 1.8% of everything screened.
HDAC3 inhib: inhibitors of human histone deacetylase 3. recombinant HDAC3, fluorogenic peptide/trypsin coupled, fluorescence. O15379. 0.15% of 320,000 active. inhibition, % at 8.3 µM; in the data active means inhibition above about 26%, passing the limit was not always enough; inconclusive means no clear call, values can overlap the other calls
Neddylation inh: blocks human cullin neddylation. inhibition, % at 25 µM. AID 651699. TR-FRET cullin neddylation, biochemical. 0.58% of 360,000 active; in the data active means inhibition above about 36%
H9c2 protect: protects H9c2 cardiomyocytes from peroxide injury | 0.63% of 360,000 active | H2O2 injury protection, ATPLite, 2 h | protection from H2O2 cell death, % at 20 µM;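 active means compounds giving at least 50% protection of heart cells from peroxide-induced death in the single-dose screen, raw or plate-pattern-corrected value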;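 further: 0% = DMSO wells with peroxide and 100% = DMSO wells without peroxide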
GRK2 inh: human GRK2 inhibition via aptamer displacement | inhibition of aptamer binding, % at 10 µM | AID 488847 | 0.59% of 330,000 active | bead flow cytometry, FAM-aptamer displacement from GRK2;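 active means inhibition of aptamer binding above 40%, roughly 3 SD of noise, on plates passing a quality check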;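 further: median bead fluorescence of bound FAM aptamer so fluorescent compounds give negative values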
Target sequence (P25098 whole entry, looked up): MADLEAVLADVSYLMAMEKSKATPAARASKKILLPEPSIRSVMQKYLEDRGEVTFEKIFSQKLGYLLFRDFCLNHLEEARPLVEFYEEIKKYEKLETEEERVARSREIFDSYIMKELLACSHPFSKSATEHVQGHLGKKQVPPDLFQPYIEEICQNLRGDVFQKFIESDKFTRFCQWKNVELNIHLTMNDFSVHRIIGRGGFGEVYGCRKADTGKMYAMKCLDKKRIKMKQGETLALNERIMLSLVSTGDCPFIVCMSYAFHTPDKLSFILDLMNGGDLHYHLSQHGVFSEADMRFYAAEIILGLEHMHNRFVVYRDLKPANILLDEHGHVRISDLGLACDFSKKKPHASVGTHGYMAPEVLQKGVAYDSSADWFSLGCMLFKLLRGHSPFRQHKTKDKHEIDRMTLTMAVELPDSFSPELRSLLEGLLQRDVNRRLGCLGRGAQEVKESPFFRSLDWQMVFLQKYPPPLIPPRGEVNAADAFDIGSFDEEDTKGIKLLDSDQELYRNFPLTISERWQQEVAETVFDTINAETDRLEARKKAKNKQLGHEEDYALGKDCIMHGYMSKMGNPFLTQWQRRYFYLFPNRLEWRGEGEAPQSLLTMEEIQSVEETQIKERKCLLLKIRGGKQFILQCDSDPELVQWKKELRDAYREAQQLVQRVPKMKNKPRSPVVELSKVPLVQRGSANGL
Active calls of the source: *; i = inactive; ? = inconclusive; / = no result given.

SMILES	HDAC3 inhib	Neddylation inh	H9c2 protect	GRK2 inh
CCOC(=O)CSc1n[nH]c(NC(=O)c2cccc(C)c2)n1	90*	-7	4	4
Cc1ccc2ccc(C(Nc3ccccc3)c3ccccc3)c(O)c2n1 (stereo not drawn)	/	10	/	/
O=C(NCC1CCCO1)c1ccc(F)c2ccccc12 (stereo not drawn)	2	-4	10	3
CC(=O)Nc1ccc(OC(=O)c2cc3cc(Br)ccc3oc2=O)cc1	6	3	-3	4
COc1ccc(CNC(=O)C(c2cccs2)N(Cc2ccco2)C(=O)Cc2cccs2)cc1 (stereo not drawn)	-2	-1	63*	0
O=C(c1ccccc1Br)N1CCc2c([nH]c3ccccc23)C1	3	14	-4	0
Cc1ccc(NC(=O)CCc2nc3ccccc3c(=O)[nH]2)cc1S(=O)(=O)N1CCOCC1	-4	13	86*	0
Cc1cc(/C=C2\C(=N)N3N=C(S(C)(=O)=O)SC3=NC2=O)c(C)n1Cc1ccccc1	-6	51*	-4	28
Cc1cc(C)cc(C(=O)Nc2ccc(NC(=O)c3cccs3)cc2)c1	2	26	49*	0
CCOc1cccc(C=Nc2cc(C)cc(C)c2O)c1O	4	2	93*	5
Oc1c(Cl)cc(Cl)cc1/C=N/c1nccs1	-10	6	61*	0
Cc1ccc(/C=N/NC(=S)NCCc2ccccc2)s1	-5	42*	-15	2
O=C(NN=Cc1cccc([N+](=O)[O-])c1)c1cc(-c2cccnc2)nc2ccccc12	-10	-28	51*	1
CCn1c(SCC(=O)OCc2ccccc2)nc2c1c(=O)n(C)c(=O)n2C	32*	-3	7	3
C#CCn1c(=NC(=O)c2cccs2)sc2cccc(OCC)c21	4	-29	-7	2
Cc1ccc(-n2cc(-c3ccccc3)c3c(N4CCOCC4)ncnc32)cc1	/	24	57*	/
COc1cccc(C(=O)Nn2c(-c3cccs3)nc3ccccc3c2=O)c1OC	-3	5	13	3
COc1ccccc1CN(C(=O)CNC(=O)c1ccco1)C(C(=O)NCC1CCCO1)c1ccccc1 (stereo not drawn)	-4	-8	68*	0
COc1cc(/C=C/c2nc(N)nc(-c3ccccc3O)n2)cc(OC)c1OC	13	8	47	0
CCOc1ccc(N(CC(=O)N/N=C/c2ccccn2)S(=O)(=O)c2ccc(Cl)cc2)cc1	16	3	56*	1
Cc1ccnc(N2C(=O)c3cccc4c([N+](=O)[O-])ccc(c34)C2=O)c1	1	45*	-25	0
O=c1cc(CSc2nnc(Nc3ccccc3F)s2)nc2sccn12	3	2	40	0
CCc1ccc(CN2CCN(S(=O)(=O)Cc3ccccc3)CC2)cc1	8	1	-6	5
O=C1OC2(c3ccccc31)c1cc(I)c(O)c(I)c1Oc1c2cc(I)c(O)c1I	15	/	/	76*
COc1cccc(N2CC(C(=O)Nc3ccc(F)cc3)CC2=O)c1 (stereo not drawn)	4	0	1	2
SMILES	HDAC3 inhib	Neddylation inh	H9c2 protect	GRK2 inh
O=C1C2C3C=CC(CC3)C2C(=O)N1c1ccc(Br)cc1 (stereo not drawn)	/	1	6	/
CCOC(=O)c1ccc(NC(=O)CCS(=O)(=O)c2ccc(Br)s2)cc1	-12	1	-3	3
CC1(C)Cc2c(sc(NC(=O)c3ccc(S(=O)(=O)N4CCCCCC4)cc3)c2C#N)C(C)(C)N1	6	/	-1	5
CCn1c(=S)sc2c(=O)n(CC(=O)Nc3ccccc3OC)c(C)nc21	-2	5	2	0
Cc1ccc([N+](=O)[O-])cc1S(=O)(=O)Nc1ccc(C(=O)NCC2CCCO2)cc1 (stereo not drawn)	1	-44	3	2
CCCCn1c(N)c(N(CC(C)C)C(=O)c2cccc(S(=O)(=O)N(CC)c3ccccc3)c2)c(=O)[nH]c1=O	/	-4	2	/
CCOc1ccccc1Nc1nnc(SCc2nnc(-c3cc(OC)c(OC)c(OC)c3)o2)s1	-2	0	68*	2
Nc1nc2ccccc2n1C(=O)c1ccccc1	?	41*	-30	0
O=C(Nc1nc(-c2ccccn2)cs1)c1ccc(-c2ccccc2F)o1	4	/	58*	3
Nc1nc(NCc2ccccc2Cl)n(-c2ccccc2)n1	1	-2	-1	0
COC(=O)c1ccc(C(C(=O)NCc2ccccc2)N(Cc2cccs2)C(=O)c2cnccn2)cc1 (stereo not drawn)	1	15	76*	0
CC(C)n1ncc2c(C(=O)NCCc3ccc(F)cc3)cc(C3CC3)nc21	/	59*	-4	/
COc1cccc(/C=C/C(=O)OCC(=O)N2c3ccccc3CC2C)c1OC (stereo not drawn)	/	46*	-4	/
Cc1noc(C)c1COC(=O)COc1ccc2c(C)cc(=O)oc2c1	1	24	60*	2
O=C(CCC(=O)Nc1ccc(F)cc1)N/N=C/c1ccc(O)cc1O	5	10	74*	0
O=C(c1ccccc1)c1ccc2nc(N3CCN(C(=O)c4ccco4)CC3)c3nncn3c2c1	-5	-43	84*	3
Cc1cccc(NC(=O)c2cc(-c3ccco3)nc3ccccc23)n1	-8	/	61*	6
CCOc1cccc(/C=N/Nc2ccc(S(=O)(=O)N(CC)CC)cn2)c1O	/	6	57*	0
Cc1cc(NC(=O)COC(=O)Cn2[nH]c(=O)c3ccccc3c2=O)c([N+](=O)[O-])cc1C	1	-14	93*	2
COc1ccccc1C(=O)Nc1ccc2c(c1)C(=O)NC2=O	-5	-40	46	0
Clc1ccc(Cn2c(/C=C/c3ccco3)nc3ccccc32)cc1	4	/	1	1
CCCCc1ccc(S(=O)(=O)NC(=O)C2(C)CCN2C(=O)C/C=C/c2ccccc2)cc1 (stereo not drawn)	/	4	1	/
CCCC(c1nnnn1C(C)(C)CC)N(CCCO)Cc1cc2cc(C)cc(C)c2[nH]c1=O (stereo not drawn)	4	25	59*	0
CC(=O)Nc1ccc(OC(=O)c2cc3cc(Br)cc(Br)c3oc2=O)cc1	3	/	/	95*
CCOc1ccc(CNC(=O)CCC(=O)n2nc(C)c3ccccc32)cc1	-4	-13	0	0
SMILES	HDAC3 inhib	Neddylation inh	H9c2 protect	GRK2 inh
CCc1ccc(C(=O)C(C)OC(=O)Cn2[nH]c(=O)c3ccccc3c2=O)cc1 (stereo not drawn)	1	-22	44	4
COc1cc(/C=N/NC(=O)c2sc(N)c(C#N)c2C)ccc1O	12	10	54*	1
CC[C@]12c3[nH]c4cc(-c5ccco5)ccc4c3CCN1C(=O)[C@@H](CC(=O)NCCc1ccccn1)C[C@@H]2C(=O)N1CCN(C(=O)c2ccco2)CC1	/	/	27	43*
COCCCn1cnc2c(c1=O)c1nc3ccccc3nc1n2-c1ccccc1	-2	33	5	3
Cc1ccc2c(c1)c1c(n2CC2COC(C)(C)O2)C(=O)CCC1 (stereo not drawn)	-5	/	12	0
NS(=O)(=O)c1ccc(CCNC(=O)/C=C/c2cccc([N+](=O)[O-])c2)cc1	-7	-36	-2	1
O=C(Cn1[nH]c(=O)c2ccccc2c1=O)N1CCN(S(=O)(=O)c2ccc(Cl)cc2)CC1	-2	-20	74*	2
CCN(CC(=O)Nc1cccc(C(C)=O)c1)S(=O)(=O)c1ccc(OC)cc1	3	0	5	2
CCCCN(C(=O)CCC(=O)O)C1CC(=O)N(c2ccc(OCCC)cc2)C1=O (stereo not drawn)	4	-1	-1	2
